Screening data: PubChem, several laboratories
HSF1 inh: HSF1 inhibition; NIH3T3-HGL HSE-luciferase, MG132-induced, luminescence 8 h; hits give low values; activity change, negative = inhibition, % at 7.5 µM (by protocol); AID 2098; 300,000 tested, 0.77% active;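 active = more than half of replicate wells show activity change below -50%, luminescence cut by over half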;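 note: luciferase reports HSF-1 transcriptional activity via heat shock element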
LMP1 NFkB inh: reduces LMP1-driven NF-kappaB luciferase signal. LMP1-induced NF-kappaB luciferase reporter cells, luminescence. inhibition, % at 12.5 µM. 350,000 tested, 0.69% active; in the data active = inhibition above about 41%
HSF1 activator: increases HSF-1 driven luciferase reporter signal. NIH3T3-HGL HSF-1 luciferase reporter, MG132, 8 h; 100% = twice DMSO control signal. activation, % at 9 µM. 300,000 tested, 1.7% active. AID 504408;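 active = mean replicate activation of at least 50% with a set share of replicates each reaching 50%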
TWEAK Fn14 block: inhibitors of TWEAK-Fn14 interaction signaling. 360,000 tested, 2% active. inhibition, % at 10 µM. TWEAK-stimulated Fn14 reporter cells, luciferase luminescence, 8 h; in the data active = inhibition above about 50%
TROY signal inh: blocks TROY-dependent signaling in reporter cells; 360,000 tested, 0.98% active; inhibition, % at 10 µM; Q293 LMP1-TROYcd NF-kB luciferase reporter, 4 h;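 active = compounds whose plate-normalised and pattern-corrected inhibition of the luciferase reporter signal at the single screening dose is 50% or more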
LGR2 inh: blocks bursicon-induced cAMP signaling via Drosophila LGR2 | HEK293 LGR2, CRE-luciferase, bursicon-stimulated, 4 h | inhibition, % at 9.99 µM | 380,000 tested, 0.35% active | AID 720647;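 active = drop in luminescence signal, shown as inhibition above about 50% in the replicate tests, limit read from the data, passing the limit was not always enough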;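 note: agonist challenge used bursicon conditioned medium at about half maximal strength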
Hits are given with their value; n = inactive; x = no result shown. The list is not random: actives were taken first. Their share in the collection is about 3.6%.

SMILES	HSF1 inh	LMP1 NFkB inh	HSF1 activator	TWEAK Fn14 block	TROY signal inh	LGR2 inh
S=c1[nH]nc(-c2cccc(Cl)c2)n1/N=C/c1ccc(-c2ccccc2Br)o1	n	n	n	n	n	n
CC(C(=O)NCc1ccco1)n1nc(-c2ccccc2)c2cc(Cl)ccc21 (configuration not stated)	n	n	n	n	n	n
O=[N+]([O-])c1ccc(N=Nc2ccc(O)cc2O)cc1	n	n	n	n	n	x
Cc1cc(=O)oc2cc(OC(=O)c3nn(C(C)C)c(=O)c4ccccc34)ccc12	n	n	n	n	n	n
CCCN1C=CC(=C2C(=O)c3ccccc3C2=O)C=C1	-83	87	n	71	73	x
COc1ccc(N2CCN(C(c3cccs3)C(C)NS(=O)(=O)c3ccccc3)CC2)cc1 (configuration not stated)	n	n	82	n	n	x
C=CCOc1cccc(C(=O)N2CCCC(CCC(=O)NCc3ccccc3F)C2)c1 (configuration not stated)	n	n	n	n	n	n
C[C@@H]1CN([C@@H](C)CO)C(=O)c2cc(NC(=O)Cc3ccccc3)ccc2O[C@@H]1CN(C)Cc1ccncc1	x	x	x	x	x	n
O=C(c1ccncc1)N1CCN(c2cc(-c3ccccc3)nc3cc(-c4cccc(Cl)c4)nn23)CC1	x	n	x	70	n	n
C[C@H](CO)N1C[C@H](C)[C@@H](CN(C)C(=O)Cc2ccccc2)Oc2cc(C#Cc3ccccc3F)ccc2S1(=O)=O	x	x	x	x	x	n
CCOC(=O)c1cn2c(C)cccc2n1	n	n	n	n	n	n
CN(C)CC(=O)Nc1ccc2c(c1)[C@H]1C[C@@H](CC(=O)NCC3CC3)O[C@@H](CO)[C@H]1O2	x	x	x	x	x	n
CCC(=O)N1[C@@H](CO)[C@@H]2c3ccccc3N(C(=O)Nc3cccc(Cl)c3)C[C@@H]21	x	x	x	x	x	n
CCOC(=O)C1=C(C)N=c2s/c(=C3\C(=O)Nc4ccccc43)c(=O)n2C1c1ccc2c(c1)OCO2 (configuration not stated)	n	n	n	n	n	x
O=C(NCc1ccccn1)Nc1cccc(NC(=O)NCc2ccccn2)c1	n	n	n	n	n	x
Cc1ccccc1NC1=C/C(=N\S(=O)(=O)c2cccs2)c2ccccc2C1=O	-94.5	91.3	n	101.6	66.5	x
CC(C)CC#Cc1cnc2c(c1)C(=O)N([C@@H](C)CO)C[C@H](C)[C@@H](CN(C)C(=O)C1CCOCC1)O2	x	x	x	x	x	n
COc1ccc(C2=NCCn3c2c2ccc(C(F)(F)F)cc2[n+]3[O-])cc1	n	n	n	n	n	n
COC(=O)c1ccsc1NC(=O)c1ccccc1	n	n	n	n	n	n
CCOc1cc(/C=N/NC(=O)c2ccc(CN3CCOCC3)cc2)ccc1OCc1ccccc1	n	n	n	69.9	51.3	n
COc1ccccc1-c1noc(-c2ccncc2)n1	n	n	n	n	n	n
Cc1ccc(S(=O)(=O)Nc2ccc3c(c2)C(=O)N([C@@H](C)CO)C[C@H](C)[C@@H](CN(C)CC2CCCCC2)OCCCC[C@H](C)O3)cc1	x	x	x	x	x	n
Cc1nc2cc(NC(=O)c3ccc(S(=O)(=O)N(C)c4ccccc4)cc3)ccc2o1	n	n	n	74	n	n
COc1cc(/C=N/Nc2nc3ccccc3[nH]2)ccc1O	n	n	344	n	n	n
CC(=O)c1cccc(NC(=O)C2CC(=O)N(CCc3ccccc3)C2)c1 (configuration not stated)	-59.2	n	n	n	n	n
SMILES	HSF1 inh	LMP1 NFkB inh	HSF1 activator	TWEAK Fn14 block	TROY signal inh	LGR2 inh
Cn1c(=O)c(C(=O)Nc2ncccc2O)c(O)c2ccccc21	n	n	n	n	n	x
CNC(=O)C[C@H]1CC[C@@H]2[C@H](COC[C@@H](O)CN2Cc2ccncc2)O1	x	x	x	x	x	n
CO[C@H]1CN(C)C(=O)c2cc(NC(=O)NC(C)C)ccc2OC[C@@H](C)N(CC2CC2)C[C@H]1C	x	x	x	x	x	n
CCc1ccc(C(=O)COC(=O)CNC(=O)C2CCCCC2)cc1	x	n	x	66	76	n
CCOC(=O)c1c(C)n(CCOc2ccccc2)c2ccc(O)cc12	n	n	68.6	n	n	n
Cc1cccc(NC(=S)N=Nc2c(O)[nH]c3ccccc23)c1	n	n	90	83	n	n
Cc1nc([N+](=O)[O-])c(SCC(N)=O)n1Cc1ccccc1	n	n	n	n	n	n
CCc1ccc2c(Cl)c(C(=O)N/N=C/c3c[nH]c4ccccc34)sc2c1	n	n	n	n	n	x
Cc1cc(NCCCn2ccnc2)n2ncc(-c3ccc(Cl)cc3)c2n1	n	n	n	68	70	x
O=C(Nc1ccccc1C(=O)NCCCN1CCOCC1)c1ccc(F)cc1F	n	n	n	n	n	n
Cc1ccc(-c2ccc(/C=N/c3ncn[nH]3)o2)cc1Cl	n	59	n	n	n	n
O=C(O)C1CCCCC1C(=O)NCc1ccccc1 (configuration not stated)	n	n	n	n	n	x
Cn1cnc(S(=O)(=O)N2CC[C@@H]3[C@@H](CO)Nc4ccc(C#Cc5ccccc5F)cc4[C@@H]32)c1	x	x	x	x	x	n
CCOC(=O)C1=NNC(C(=O)c2ccc(C)cc2)C1c1ccc(OC)cc1 (configuration not stated)	n	n	n	72	n	x
CN1CCSc2ccc(C(=O)Nc3ccc(Cl)cc3)cc21	n	n	122	n	n	n
O=C(Nc1ccccc1-c1nnc(SCc2ccc(Cl)cc2Cl)o1)c1ccccc1	n	n	n	n	n	n
CC(=O)Nc1ccc(N=Nc2ccc(O)cc2)cc1	n	n	57	n	n	n
COc1ccc(-c2csc(Nc3cccc(C)n3)n2)cc1C	n	n	98.2	n	n	n
CO[C@H]1CN(C)C(=O)c2cc(NC(=O)Nc3ccc(Cl)cc3)ccc2OC[C@H](C)N(C)C[C@@H]1C	x	x	x	x	x	n
COc1ccc2nc3cc(Cl)ccc3c(Nc3cc(C(C)C)c(O)cc3C)c2c1	n	n	187	63	n	n
COC(=O)C[C@H]1CC[C@H]2[C@@H](COc3ccc(NS(=O)(=O)c4ccc(F)cc4)cc3C(=O)N2C)O1	x	x	x	x	x	n
Cc1ccc(S(=O)(=O)N2CCN(C(=O)COC(=O)COc3ccc(Cl)c(C)c3)CC2)c(C)c1	x	n	x	n	n	n
C/C(=N\NC(=O)c1cccc(Br)c1)c1ccccn1	n	70.5	n	n	n	n
O=C(O)c1ccc(-n2cc(-c3cc4ccccc4oc3=O)[nH]c2=S)cc1	x	n	x	73	72	n
Cc1ccc(NCc2nc3ccccc3n2C)cc1	n	n	n	66	n	x
